ChEMBL document CHEMBL1961873, “Compounds: GSK PKIS; Assays: Nanosyn kinase panel” (2012)

Experiments:
[1] = target: Serine/threonine-protein kinase MARK2 (Homo sapiens) (UniProt Q7KZI7); settings: at 1 µM
[2] = target: PAS domain-containing serine/threonine-protein kinase (Homo sapiens) (UniProt Q96RG2); settings: at 0.1 µM
[3] = target: PAS domain-containing serine/threonine-protein kinase (Homo sapiens) (UniProt Q96RG2); settings: at 1 µM
[4] = target: Phosphorylase b kinase gamma catalytic chain, skeletal muscle/heart isoform (Homo sapiens) (UniProt Q16816); settings: at 0.1 µM
Chain of Phosphorylase b kinase gamma catalytic chain, skeletal muscle/heart isoform (Homo sapiens) (Q16816 whole entry, looked up, canonical isoform): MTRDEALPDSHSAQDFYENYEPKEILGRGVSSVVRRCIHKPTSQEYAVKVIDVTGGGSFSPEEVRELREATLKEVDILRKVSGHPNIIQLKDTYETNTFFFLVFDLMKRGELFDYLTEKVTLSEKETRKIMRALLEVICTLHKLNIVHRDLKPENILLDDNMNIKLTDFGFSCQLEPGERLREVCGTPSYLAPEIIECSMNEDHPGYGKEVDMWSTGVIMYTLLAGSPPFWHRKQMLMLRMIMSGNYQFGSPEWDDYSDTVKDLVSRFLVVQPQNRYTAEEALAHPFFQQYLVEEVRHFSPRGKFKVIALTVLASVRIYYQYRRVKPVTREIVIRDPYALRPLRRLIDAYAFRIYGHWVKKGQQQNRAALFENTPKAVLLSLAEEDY

[5] = target: Phosphorylase b kinase gamma catalytic chain, skeletal muscle/heart isoform (Homo sapiens) (UniProt Q16816); settings: at 1 µM
[6] = target: T1, Phosphorylase b kinase gamma catalytic chain, liver/testis isoform (Homo sapiens) (UniProt P15735); settings: at 0.1 µM
T1 sequence (whole entry): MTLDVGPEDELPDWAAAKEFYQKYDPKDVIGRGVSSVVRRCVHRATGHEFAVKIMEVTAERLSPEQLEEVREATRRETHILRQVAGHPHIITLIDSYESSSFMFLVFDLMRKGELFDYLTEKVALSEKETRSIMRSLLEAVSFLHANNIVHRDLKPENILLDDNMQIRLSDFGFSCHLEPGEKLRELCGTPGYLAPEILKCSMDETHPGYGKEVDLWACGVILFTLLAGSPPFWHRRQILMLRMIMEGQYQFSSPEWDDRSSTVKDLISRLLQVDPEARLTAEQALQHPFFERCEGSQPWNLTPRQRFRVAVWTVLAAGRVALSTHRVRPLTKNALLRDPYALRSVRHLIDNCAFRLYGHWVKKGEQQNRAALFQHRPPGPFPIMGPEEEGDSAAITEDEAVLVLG

[7] = target: T1, Phosphorylase b kinase gamma catalytic chain, liver/testis isoform (Homo sapiens); settings: at 1 µM
[8] = target: Serine/threonine-protein kinase pim-1 (Homo sapiens) (UniProt P11309); settings: at 0.1 µM
[9] = target: Serine/threonine-protein kinase pim-1 (Homo sapiens) (UniProt P11309); settings: at 1 µM
[10] = target: Serine/threonine-protein kinase pim-2 (Homo sapiens) (UniProt Q9P1W9); settings: at 0.1 µM
Chain of Serine/threonine-protein kinase pim-2 (Homo sapiens) (Q9P1W9 whole entry, looked up): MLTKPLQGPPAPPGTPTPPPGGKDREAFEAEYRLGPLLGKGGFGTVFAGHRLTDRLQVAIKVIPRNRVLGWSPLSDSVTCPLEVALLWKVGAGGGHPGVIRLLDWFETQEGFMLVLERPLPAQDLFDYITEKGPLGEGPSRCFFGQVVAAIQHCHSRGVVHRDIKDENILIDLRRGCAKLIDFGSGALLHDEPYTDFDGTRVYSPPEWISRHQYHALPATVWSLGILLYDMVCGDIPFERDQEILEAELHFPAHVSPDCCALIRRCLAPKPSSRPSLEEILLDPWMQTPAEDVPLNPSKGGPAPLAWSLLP

[11] = target: Serine/threonine-protein kinase pim-2 (Homo sapiens) (UniProt Q9P1W9); settings: at 1 µM
[12] = target: Serine/threonine-protein kinase pim-3 (Homo sapiens) (UniProt Q86V86); settings: at 0.1 µM
[13] = target: Serine/threonine-protein kinase pim-3 (Homo sapiens) (UniProt Q86V86); settings: at 1 µM
[14] = target: T2, MAP kinase-activated protein kinase 5 (Homo sapiens) (UniProt Q8IW41); settings: at 0.1 µM
T2 sequence (whole entry): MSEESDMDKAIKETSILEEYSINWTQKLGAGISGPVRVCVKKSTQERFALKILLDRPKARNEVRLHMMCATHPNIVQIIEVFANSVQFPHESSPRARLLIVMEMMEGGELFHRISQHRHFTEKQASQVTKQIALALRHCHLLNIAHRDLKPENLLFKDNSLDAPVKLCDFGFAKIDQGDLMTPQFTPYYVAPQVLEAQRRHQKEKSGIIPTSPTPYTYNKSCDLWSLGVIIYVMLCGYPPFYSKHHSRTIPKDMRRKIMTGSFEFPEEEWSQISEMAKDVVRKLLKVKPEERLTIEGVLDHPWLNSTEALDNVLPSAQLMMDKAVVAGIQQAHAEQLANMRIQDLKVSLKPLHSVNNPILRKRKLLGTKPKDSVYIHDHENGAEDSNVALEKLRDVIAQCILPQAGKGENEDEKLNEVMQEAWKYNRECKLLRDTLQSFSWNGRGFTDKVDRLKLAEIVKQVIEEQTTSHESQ

[15] = target: T2, MAP kinase-activated protein kinase 5 (Homo sapiens); settings: at 1 µM
[16] = target: Serine/threonine-protein kinase SIK1 (Homo sapiens) (UniProt P57059); settings: at 0.1 µM
Chain of Serine/threonine-protein kinase SIK1 (Homo sapiens) (P57059 whole entry): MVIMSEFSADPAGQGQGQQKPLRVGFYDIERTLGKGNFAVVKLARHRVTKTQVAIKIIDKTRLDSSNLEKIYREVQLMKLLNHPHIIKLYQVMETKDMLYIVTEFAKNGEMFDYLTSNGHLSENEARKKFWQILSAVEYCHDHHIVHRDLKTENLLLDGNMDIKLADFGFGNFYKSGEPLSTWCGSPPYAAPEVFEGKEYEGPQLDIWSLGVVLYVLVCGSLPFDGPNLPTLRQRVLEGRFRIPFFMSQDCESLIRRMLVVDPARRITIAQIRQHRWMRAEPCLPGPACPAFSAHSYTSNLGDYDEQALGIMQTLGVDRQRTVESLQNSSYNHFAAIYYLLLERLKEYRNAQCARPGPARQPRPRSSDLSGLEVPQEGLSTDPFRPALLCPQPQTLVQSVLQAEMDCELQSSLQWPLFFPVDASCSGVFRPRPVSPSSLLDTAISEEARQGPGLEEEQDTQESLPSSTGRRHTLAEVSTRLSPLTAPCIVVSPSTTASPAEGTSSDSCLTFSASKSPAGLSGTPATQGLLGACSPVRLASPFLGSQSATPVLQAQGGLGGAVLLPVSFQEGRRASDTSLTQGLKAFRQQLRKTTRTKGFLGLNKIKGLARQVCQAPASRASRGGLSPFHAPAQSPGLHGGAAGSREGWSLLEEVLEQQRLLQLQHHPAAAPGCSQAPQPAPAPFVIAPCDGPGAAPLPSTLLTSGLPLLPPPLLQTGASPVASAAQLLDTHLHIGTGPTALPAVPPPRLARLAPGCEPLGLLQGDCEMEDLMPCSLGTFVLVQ

[17] = target: Serine/threonine-protein kinase SIK1 (Homo sapiens) (UniProt P57059); settings: at 1 µM
[18] = target: Serine/threonine-protein kinase SIK2 (Homo sapiens) (UniProt Q9H0K1); settings: at 0.1 µM
Chain of Serine/threonine-protein kinase SIK2 (Homo sapiens) (Q9H0K1 whole entry, looked up): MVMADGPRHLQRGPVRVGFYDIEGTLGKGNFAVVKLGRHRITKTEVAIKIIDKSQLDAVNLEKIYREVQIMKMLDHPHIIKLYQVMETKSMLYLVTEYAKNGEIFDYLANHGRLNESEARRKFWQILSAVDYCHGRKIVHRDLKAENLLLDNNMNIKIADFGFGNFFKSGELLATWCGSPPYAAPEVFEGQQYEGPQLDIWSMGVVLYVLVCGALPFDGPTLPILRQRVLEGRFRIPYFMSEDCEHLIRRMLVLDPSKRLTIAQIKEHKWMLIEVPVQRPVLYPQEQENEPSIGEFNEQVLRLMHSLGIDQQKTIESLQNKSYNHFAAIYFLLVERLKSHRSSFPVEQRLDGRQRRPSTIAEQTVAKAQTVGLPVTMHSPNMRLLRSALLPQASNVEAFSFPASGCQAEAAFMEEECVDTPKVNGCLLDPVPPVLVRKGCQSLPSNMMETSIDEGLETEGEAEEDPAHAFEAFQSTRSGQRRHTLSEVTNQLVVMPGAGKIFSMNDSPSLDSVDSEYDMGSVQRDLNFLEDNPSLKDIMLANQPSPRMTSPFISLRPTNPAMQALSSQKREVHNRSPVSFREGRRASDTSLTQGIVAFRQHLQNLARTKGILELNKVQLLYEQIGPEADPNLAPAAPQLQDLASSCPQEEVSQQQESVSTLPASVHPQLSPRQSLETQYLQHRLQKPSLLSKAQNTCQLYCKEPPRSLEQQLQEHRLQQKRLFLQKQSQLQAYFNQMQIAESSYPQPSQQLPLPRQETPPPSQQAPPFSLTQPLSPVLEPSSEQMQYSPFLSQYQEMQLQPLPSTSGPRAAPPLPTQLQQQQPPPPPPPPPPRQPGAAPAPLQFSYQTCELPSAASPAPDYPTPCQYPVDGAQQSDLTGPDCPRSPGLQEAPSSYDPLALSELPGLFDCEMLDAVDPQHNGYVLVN

[19] = target: Serine/threonine-protein kinase SIK2 (Homo sapiens) (UniProt Q9H0K1); settings: at 1 µM
[20] = target: T3, Serine/threonine-protein kinase TBK1 (Homo sapiens) (UniProt Q9UHD2); settings: at 0.1 µM;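 further: values are the mean TBK1 inhibition, taken from the GSK PKIS screening data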
T3 sequence (whole entry): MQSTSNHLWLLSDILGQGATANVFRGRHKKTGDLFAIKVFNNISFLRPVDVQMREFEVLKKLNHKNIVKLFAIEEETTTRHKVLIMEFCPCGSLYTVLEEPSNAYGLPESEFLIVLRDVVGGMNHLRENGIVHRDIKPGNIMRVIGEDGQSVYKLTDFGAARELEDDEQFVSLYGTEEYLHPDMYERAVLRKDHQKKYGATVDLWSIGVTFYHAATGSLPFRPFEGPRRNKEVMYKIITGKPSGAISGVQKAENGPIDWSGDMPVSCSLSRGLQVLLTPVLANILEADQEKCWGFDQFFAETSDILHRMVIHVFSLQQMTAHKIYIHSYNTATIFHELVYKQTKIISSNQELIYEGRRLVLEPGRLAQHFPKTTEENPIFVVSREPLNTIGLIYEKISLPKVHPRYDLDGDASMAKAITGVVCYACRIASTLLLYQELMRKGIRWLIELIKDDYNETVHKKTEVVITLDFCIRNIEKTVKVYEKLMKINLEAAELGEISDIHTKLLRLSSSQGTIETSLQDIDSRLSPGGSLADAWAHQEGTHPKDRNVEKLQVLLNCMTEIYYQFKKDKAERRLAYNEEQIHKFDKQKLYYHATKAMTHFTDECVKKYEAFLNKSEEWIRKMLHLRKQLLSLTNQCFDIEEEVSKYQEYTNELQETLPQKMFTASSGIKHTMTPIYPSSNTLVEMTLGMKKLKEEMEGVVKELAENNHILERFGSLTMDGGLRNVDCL

Chain of Serine/threonine-protein kinase MARK2 (Homo sapiens) (Q7KZI7 whole entry, the tested form may be a part): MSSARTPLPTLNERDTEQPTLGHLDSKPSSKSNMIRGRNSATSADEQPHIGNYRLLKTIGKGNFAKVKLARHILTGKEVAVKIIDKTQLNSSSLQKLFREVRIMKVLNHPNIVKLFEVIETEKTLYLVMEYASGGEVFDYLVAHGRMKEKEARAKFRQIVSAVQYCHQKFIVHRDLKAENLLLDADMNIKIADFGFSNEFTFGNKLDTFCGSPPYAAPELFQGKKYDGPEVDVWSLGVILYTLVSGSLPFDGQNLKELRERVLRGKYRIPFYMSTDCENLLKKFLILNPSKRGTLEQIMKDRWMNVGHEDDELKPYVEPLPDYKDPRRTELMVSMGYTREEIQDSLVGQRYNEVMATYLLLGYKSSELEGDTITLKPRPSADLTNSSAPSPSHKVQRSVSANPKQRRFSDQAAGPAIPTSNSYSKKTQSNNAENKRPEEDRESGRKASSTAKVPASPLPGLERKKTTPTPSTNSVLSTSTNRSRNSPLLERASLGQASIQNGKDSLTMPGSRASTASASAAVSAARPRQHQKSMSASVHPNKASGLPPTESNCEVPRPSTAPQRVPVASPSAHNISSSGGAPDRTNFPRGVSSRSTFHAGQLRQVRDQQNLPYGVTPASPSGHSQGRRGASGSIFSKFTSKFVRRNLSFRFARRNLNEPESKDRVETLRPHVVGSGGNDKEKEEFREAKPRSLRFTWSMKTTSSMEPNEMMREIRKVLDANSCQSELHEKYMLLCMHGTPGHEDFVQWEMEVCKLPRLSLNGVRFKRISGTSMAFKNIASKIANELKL
Chain of PAS domain-containing serine/threonine-protein kinase (Homo sapiens) (Q96RG2 whole entry, the tested form may be a part, canonical isoform): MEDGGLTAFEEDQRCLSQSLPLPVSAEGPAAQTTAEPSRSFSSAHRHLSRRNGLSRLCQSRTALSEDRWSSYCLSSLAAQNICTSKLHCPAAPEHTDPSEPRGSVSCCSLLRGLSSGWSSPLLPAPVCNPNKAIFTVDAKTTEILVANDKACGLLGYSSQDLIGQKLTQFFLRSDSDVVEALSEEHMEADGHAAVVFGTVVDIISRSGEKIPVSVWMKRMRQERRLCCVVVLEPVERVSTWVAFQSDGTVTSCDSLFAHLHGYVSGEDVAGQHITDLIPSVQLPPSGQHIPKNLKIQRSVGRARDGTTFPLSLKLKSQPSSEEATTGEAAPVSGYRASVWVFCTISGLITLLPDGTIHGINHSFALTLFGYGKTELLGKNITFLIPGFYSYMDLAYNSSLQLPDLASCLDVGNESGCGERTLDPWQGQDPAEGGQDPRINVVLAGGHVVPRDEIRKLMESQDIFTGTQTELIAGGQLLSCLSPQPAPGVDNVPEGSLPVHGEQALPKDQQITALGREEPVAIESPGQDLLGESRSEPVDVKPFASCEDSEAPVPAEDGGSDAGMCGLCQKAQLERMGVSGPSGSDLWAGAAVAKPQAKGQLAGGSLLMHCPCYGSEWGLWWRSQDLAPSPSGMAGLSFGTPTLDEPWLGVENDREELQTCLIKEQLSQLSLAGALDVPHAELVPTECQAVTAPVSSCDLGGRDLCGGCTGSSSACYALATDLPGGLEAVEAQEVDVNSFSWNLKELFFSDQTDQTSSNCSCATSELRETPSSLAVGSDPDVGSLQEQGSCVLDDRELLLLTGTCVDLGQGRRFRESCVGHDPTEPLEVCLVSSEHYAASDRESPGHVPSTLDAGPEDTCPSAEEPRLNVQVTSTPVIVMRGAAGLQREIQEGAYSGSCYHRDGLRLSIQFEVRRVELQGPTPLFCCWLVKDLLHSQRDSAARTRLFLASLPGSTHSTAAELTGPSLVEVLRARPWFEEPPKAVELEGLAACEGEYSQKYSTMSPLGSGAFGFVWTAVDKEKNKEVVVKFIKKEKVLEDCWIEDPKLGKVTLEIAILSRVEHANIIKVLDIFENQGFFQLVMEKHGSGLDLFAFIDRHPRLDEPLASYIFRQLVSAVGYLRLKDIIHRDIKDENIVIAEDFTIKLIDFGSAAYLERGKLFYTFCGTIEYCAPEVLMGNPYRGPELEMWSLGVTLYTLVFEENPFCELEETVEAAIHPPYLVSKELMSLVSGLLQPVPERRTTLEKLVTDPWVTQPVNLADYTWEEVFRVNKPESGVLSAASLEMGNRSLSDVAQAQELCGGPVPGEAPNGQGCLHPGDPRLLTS

Compound | inhibition [1] [%] | inhibition [2] [%] | inhibition [3] [%] | inhibition [4] [%] | inhibition [5] [%] | inhibition [6] [%] | inhibition [7] [%] | inhibition [8] [%] | inhibition [9] [%] | inhibition [10] [%] | inhibition [11] [%] | inhibition [12] [%] | inhibition [13] [%] | inhibition [14] [%] | inhibition [15] [%] | inhibition [16] [%] | inhibition [17] [%] | inhibition [18] [%] | inhibition [19] [%] | inhibition [20] [%]
Nc1nccc(-c2c(-c3ccc(F)cc3)ncn2C2CCC(O)CC2)n1 (stereo not given) | 2.02 | -0.7 | -1.02 | -1.17 | 0.55 | -4.04 | -5.93 | -0.95 | -1.37 | 1.27 | 0.53 | 0.04 | 0.35 | -0.92 | -0.32 | 0.06 | 4.75 | -0.25 | 28.6 | 5.52
C[C@@H](Oc1cc(-n2cnc3ccc(OCC4CCN(C)CC4)cc32)sc1C(N)=O)c1ccccc1Cl | 19.7 | -0.74 | 3.45 | 2.43 | 10.2 | 8.59 | 9.94 | 18.5 | 70 | 0.64 | 2.74 | 11.4 | 52.7 | 1.77 | 2.11 | 11.5 | 42 | 7.32 | 22 | 4.93
CN(C)CCCNc1nccc(-c2c(-c3ccc(F)cc3)nn3cc(C(F)(F)F)ccc23)n1 | 2.71 | 0.83 | -0.37 | -0.27 | 2.68 | 2.52 | 0.17 | 0.62 | 1.32 | -3.76 | -3.32 | -0.45 | -0.57 | 0.44 | -0.97 | 3.07 | 7.21 | -1 | 6.81 | 0.75
FC(F)(F)c1cccc(Nc2nccc(-c3cnn4nc(-c5ccccc5)ccc34)n2)c1 | 0.61 | 0.34 | 0.28 | 3.06 | 6.39 | 2.99 | 2.77 | 0.96 | -0.68 | 0.77 | 1.06 | -0.15 | -0.3 | 0.76 | 0.4 | -0.41 | 7 | 2.43 | 5.47 | -0.2
C/C(Nc1ccc(S(N)(=O)=O)cc1)=C1/C(=O)Nc2ccccc21 | 18.6 | -1.08 | -1.37 | 5.53 | 29.9 | -0.73 | 19.6 | 0.43 | 2.86 | 0.75 | 0.33 | 0.02 | 1.7 | -0.26 | 1.08 | -7.25 | -0.38 | -6.72 | -0.55 | 0.77
O=C(Nc1ccc(Oc2ccc3[nH]c(NC(=O)c4ccccc4)nc3c2)cc1)Nc1cc(C(F)(F)F)ccc1F | 1.49 | 0.68 | 0.73 | 1.45 | 7.47 | 3.99 | 4.6 | 0.97 | 0.07 | -0.34 | -0.13 | 0.85 | -0.27 | 0.86 | 0.98 | 5.14 | 9.55 | 6.29 | 6.45 | 0.91
COc1cc(Nc2ncc3c(C)nc(-c4cccc(C(F)(F)F)c4)n3n2)cc(OC)c1OC | 3.54 | -0.04 | 0.78 | 5.08 | 11.8 | 4.94 | 6.94 | 0.28 | 2 | 0.34 | 3.02 | 3.42 | 6.73 | 1.19 | 2.92 | 3.9 | 15.9 | 10.9 | 13.5 | 1.64
NS(=O)(=O)c1ccc(N/N=C2\C(=O)Nc3ccc(-c4cnco4)cc32)cc1 | 16.6 | 0.16 | 4.38 | 5.17 | 27.9 | 1.94 | 4.44 | 4.65 | 38.9 | -0.37 | 24.5 | 1.42 | 15.5 | 1.08 | 3.26 | 1.71 | 14.3 | -1.16 | 7.34 | 7.17
NC(=O)c1cc(-c2ccncc2)cc(-c2ccccc2)c1N | 4.3 | 0.12 | -1.32 | 5.69 | 4.23 | 5.49 | 5.48 | 1.39 | 1.24 | -0.25 | 0.75 | -4.72 | -1.81 | 1.31 | 2.24 | 5.39 | 24 | 7.44 | 14.2 | 3.5
O=C1Nc2ccccc2/C1=C/Nc1ccc(-n2cncn2)cc1 | 10.2 | 0.03 | 1.73 | 9.39 | 33.6 | 5.95 | 18.7 | 0.85 | 0.68 | 0.56 | 2.25 | 1.36 | 4.7 | 1.63 | 4.02 | 5.8 | 9.8 | 3.09 | 11.6 | 6.41
c1ccc(-c2n[nH]cc2-c2ccnc(-c3ccc(OCCN4CCOCC4)cc3)c2)nc1 | 6.97 | 4.29 | 2.12 | 3.14 | 5.98 | -1.14 | -3.23 | 1.29 | 1.87 | 7.01 | 5.56 | 5.26 | 3.99 | -1.14 | -0.78 | 0.04 | -2.45 | -6.26 | -0.03 | 1.5
Fc1ccc(-c2ncn(C3CCNCC3)c2-c2ccnc(Oc3ccc(F)c(F)c3)n2)cc1 | 1.71 | -0.38 | -0.29 | 6.75 | 10.8 | 4.85 | 4.7 | -1.11 | -0.52 | -3.98 | -3.35 | -1.04 | -0.06 | 1.47 | 1.56 | 1.72 | 7.15 | 0.78 | 8.24 | 2.13
Clc1ccc(CNc2nccc(-c3cnn4ncccc34)n2)cc1 | 2.93 | 0.92 | 1.97 | -0.23 | 5.35 | 2.58 | 2.28 | 1.63 | 3.93 | -0.52 | 2.14 | 1.78 | 6.13 | 0.35 | 0.03 | 0.93 | 1.65 | 4.14 | 0.45 | 0.1
